TDP1 cell CPT = qHTS for Inhibitors of human tyrosyl-DNA phosphodiesterase 1 (TDP1): qHTS in cells in presence of CPT; chicken DT40 Tdp1-/-;hTDP1 cells + 20 nM CPT, ATP luminescence, 48 h; Potency, µM (highest dose often 46.2 µM), for inactives: at the top dose activity change, negative = growth inhibition, most hits filed as inhibitors; actives 12% (n = 420,000); AID 686979, 2013; further: potency means the concentration at half of the fitted maximal effect; nearly all actives have a fitted effect of over 55% in size
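Chicken DT40 Tdp1-/- cells stably complemented with human TDP1 were seeded at 400 cells/well in medium containing 20 nM camptothecin, exposed to pin-transferred compounds, and grown at 37 °C for at least 48 hr. Viability was read as ATP luminescence.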
ELG1 repair inh = qHTS screen for small molecules that inhibit ELG1-dependent DNA repair in human embryonic kidney (HEK293T) cells expressing luciferase-tagged ELG1. HEK293T ELG1-luciferase reporter, luminescence, 16 h; DNA damage induced by 5-fluorouridine. Potency, µM (highest dose often 46.1 µM), for inactives: at the top dose activity change, negative = inhibition, actives largely listed as inhibitors. actives 2.3% (n = 330,000); further: potency means the concentration at half of the fitted maximal effect; nearly all actives have a fitted effect of over 55% in size
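Overnight (16 hr) co-exposure of 2,000 cells/well to 5-fluorouridine and compound at 37 °C preceded detection. Luciferase was quantified via ONE-Glo luminescence; loss of signal denotes inhibition.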
TDP1 block = qHTS Assay for Inhibitors of Tyrosyl-DNA Phosphodiesterase (TDP1); Tyrosyl-DNA phosphodiesterase 1 (Homo sapiens), Q9NUW8; recombinant TDP1, AlphaScreen DNA substrate cleavage; Potency, µM (top dose mostly 130 µM), inactives show top-dose activity change, negative = inhibition, most hits filed as inhibitors; actives 0.28% (n = 350,000); AID 485290, 2010; further: potency means the concentration at half of the fitted maximal effect; nearly all actives have a fitted effect of over 40% in size
Target sequence (Q9NUW8 whole entry, looked up): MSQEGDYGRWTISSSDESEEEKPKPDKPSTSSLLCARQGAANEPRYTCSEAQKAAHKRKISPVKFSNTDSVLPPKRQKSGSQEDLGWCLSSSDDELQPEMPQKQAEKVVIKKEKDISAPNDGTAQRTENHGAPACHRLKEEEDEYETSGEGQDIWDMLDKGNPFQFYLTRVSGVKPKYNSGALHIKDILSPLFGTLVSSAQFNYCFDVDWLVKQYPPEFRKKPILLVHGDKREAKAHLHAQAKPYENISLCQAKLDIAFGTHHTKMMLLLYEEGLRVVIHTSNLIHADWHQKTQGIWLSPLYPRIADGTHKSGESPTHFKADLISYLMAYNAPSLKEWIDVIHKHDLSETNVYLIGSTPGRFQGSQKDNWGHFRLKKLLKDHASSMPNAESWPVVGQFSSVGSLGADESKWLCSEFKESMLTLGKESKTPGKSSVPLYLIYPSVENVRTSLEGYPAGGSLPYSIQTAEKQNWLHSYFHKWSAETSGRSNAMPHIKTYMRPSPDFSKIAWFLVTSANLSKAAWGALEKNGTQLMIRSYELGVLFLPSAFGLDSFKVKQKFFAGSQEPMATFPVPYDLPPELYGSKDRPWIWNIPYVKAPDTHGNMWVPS
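Recombinant human Tdp1 (E. coli-expressed, 1 nM final) preincubated with compounds 15 min at room temperature, then 5'-biotin/3'-phosphotyrosine-FITC DNA substrate (15 nM final) added for 5 min. AlphaScreen beads (10 ug/ml final) added 10 min; cleavage lowers signal.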
DT40 TDP1 no CPT = qHTS for Inhibitors of human tyrosyl-DNA phosphodiesterase 1 (TDP1): qHTS in cells in absence of CPT. DT40 Tdp1-/- hTDP1 cells, no CPT, ATP luminescence, 48 h. Potency, µM (doses to about 46.2 µM), for inactives: at the highest dose activity change, negative = growth inhibition, most hits filed as inhibitors. actives 15% (n = 420,000). AID 686978, 2013; further: potency means the concentration at half of the fitted maximal effect; nearly all actives have a fitted effect of over 55% in size
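Chicken DT40 Tdp1-/- cells complemented with human TDP1, screened without camptothecin (DMSO vehicle only), 400 cells/well. Compounds pin-transferred, cells incubated at 37 °C for at least 48 hr. Growth read as ATP-dependent luminescence (CellTiter-Glo, 30 min at RT).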
IL-1B inflam inh = qHTS for Inhibitors of Inflammasome Signaling: IL-1-beta AlphaLISA Primary Screen; activity change, % at 57.5 µM; actives 4.7% (n = 360,000); THP-1 LPS/ATP IL-1B secretion, AlphaLISA, 16 h; stronger effect = lower value; in the data active means activity change below about -50%; inconclusive means mostly about -30% to -49%
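THP-1 cells pretreated 1 hr with compounds (up to 57.5 uM final), then stimulated with LPS (250 ng/mL final) plus ATP (1.25 mM final); secreted IL-1B measured by AlphaLISA after 16 hr, decreased signal indicating inhibition.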
Giardia kill = Small Molecules that selectively kill Giardia lamblia: qHTS; Giardia lamblia trophozoite viability; activity change, % at 7.66 µM, hits read low; actives 0.15% (n = 340,000); in the data active means activity change below about -80%; inconclusive means between about -30% and that limit;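 further: parasites exposed to compound for two days anaerobically before the ATP read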
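Trophozoites 100 cells/well + cpd; 48 hrs, 37 deg C, anaerobic. ATPLite 1-Step added, 15-30 min RT, luminescence read (ATP-based viability).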
Active calls of the source: *; ? = inconclusive; . = no result given; [ ] = dose if it differs, or a comment. Most compounds without a hit are left out; they make up all but 19% or so of the library. Unless noted, the call rests on the fitted dose curve; in most records, active means well fitted curve in the direction sought with a large enough effect; inconclusive means small, poorly fitted or top-dose-only effect, or another doubt; inactive means no such curve, though single readings can be large; an effect the other way counts as inactive or inconclusive. On the % scale 0 is the no-effect control and ±100 the full control effect.

SMILES	TDP1 cell CPT	ELG1 repair inh	TDP1 block	DT40 TDP1 no CPT	IL-1B inflam inh	Giardia kill
CSCCC(NC(=O)CCNC(=O)c1ccccc1Cl)c1nc2ccccc2[nH]1 (stereo not drawn)	-11.4%	9.0%	2.6%	-10.5%	13.3	-0.2
O=C(COc1ncnc2ccccc12)NCC1CCCO1 (stereo not drawn)	1.5%	-5.9%	1.2%	-10.8%	0.0	0.1
COc1cc(O)cc(O)c1C(=O)/C=C/c1ccccc1	14.6µM*	-4.5%	6.4%	14.6µM*	-106.1*	7.8
Cc1cccc(C)c1NC(=O)N1CCN(c2nc3ccccc3s2)CC1	11.6µM*	19.1%	-2.3%	?	14.5	11.2
COc1ccc(Cc2nc3ccc(C(=O)N4CCCC4)cc3o2)cc1	-15.3%	?	6.0%	-8.1%	42.8	4.4
Cn1c(SCC(=O)NC(=O)NCc2ccco2)nnc1-c1ccccc1	-1.8%	-0.7%	39.8µM*	3.5%	0.0	3.4
Cc1ccccc1N1CCN(c2ncnc3scc(-c4cccs4)c23)CC1	13µM*	-26.4%	0.0%	9.2µM*	-10.4	-6.4
Cn1cnc([N+](=O)[O-])c1Oc1ccccc1	18.4µM*	21.6%	1.9%	?	?	-15.6
CCN1CCN(c2ncnc3c2cnn3-c2ccccc2)CC1	3.5%	?	2.9%	-22.6%	-18.7	-4.5
COc1ccc(-c2nc(C)ncc2-c2ccccc2)c(O)c1	-16.5%	?	.	-8.8%	6.1	8.8
COC(=O)CCn1nc(-c2ccc(C)cc2)c2ccccc2c1=O	-21.6%	-2.2%	0.0%	-21.2%	18.9	-13.7
COc1cc(F)cc(-c2ccc3c(c2)c(C#Cc2ccsc2)c(-c2cc(OC)cc(OC)c2)n3C)c1	?	?	0.8%	14.6µM*	-11.0	-14.1
CCC(Sc1nc2nccnc2c(=O)n1Cc1ccc(Cl)cc1)C(=O)NC1CCCCC1 (stereo not drawn)	?	.	5.2%	?	.	.
COc1ccccc1NC(=O)c1cnc(Nc2ccccc2OC)c2ccccc12	1.64µM*	-29.9%	?	1.16µM*	33.2	3.4
CCNC(=O)C1(C)CCCN(Cc2ccc(Oc3ccccc3)cc2)C1 (stereo not drawn)	13µM*	.	.	18.4µM*	-2.3	.
COc1cc(/C=C/c2cccc[n+]2C)ccc1OCC(=O)Nc1ccccc1C	-8.1%	-13.0%	.	-0.2%	-5.7	14.0
COc1ccc(N(C(=O)c2csnn2)C(C(=O)NC2CCCC2)c2ccccc2)cc1 (stereo not drawn)	-25.7%	4.0%	7.4%[0.0935 µM]	-27.6%	-9.9	-10.7
CC(C)c1ccc(NC(=O)Cn2c(=O)n(CCc3ccccc3)c(=O)c3ccccc32)cc1	?	.	1.8%	?	.	.
O=C1CS(=O)(=O)C2(C(=O)N(Cc3ccccc3Cl)c3ccccc32)N1c1ccc(F)cc1 (stereo not drawn)	14.6µM*	.	6.3%	16.4µM*	.	.
O=C(NCC(c1ccco1)N1CCc2ccccc21)C(=O)Nc1ccccc1 (stereo not drawn)	-35.1%	0.8%	1.5%[0.505 µM]	?	27.4	7.0
CCOc1ccccc1NC(=O)C(=O)Nc1ccc2nc3n(c(=O)c2c1)CCCCC3	23.1µM*	.	0.0%	18.4µM*	.	.
Clc1ccc(-c2c[n+](Cc3ccc(Cl)c(Cl)c3)c3n2CCC3)cc1	.	-13.3%	5.4%	.	.	.
